Screening data deposited in PubChem by University of Kansas High Throughput Screening Laboratory.
mHTT CaM bind: inhibitors of human mutant huntingtin-calmodulin interaction; inhibition, % at 15 µM; 190,000 compounds, 3.6% hits; AlphaScreen His-mHTT/GST-CaM binding, luminescence; P42858
Pf apPOL block: Pf-apPOL DNA polymerase inhibition; Recombinant Pf-apPOL, molecular beacon fluorescence, 1.5 h; inhibition, % at 10 µM; 210,000 compounds, 0.25% hits
Large screens that a line does not name were inactive. An excerpt weighted towards active compounds, which were near 3.5% of everything screened. No stated cut-off is given here; in the data, active means inhibition above about 50%; inactive means the rest.

O=C1C2CC(Br)C(Br)CC2C(=O)N1CC1CCCO1 (stereo unspecified)	none
COc1cccc(CC(=O)N2CCc3nc(C)ncc3C2)c1	none
CC(=O)Nc1cc(C(=O)N2CCN(C3CCCCC3)CC2)c2ccc(C)nc2c1	none
CC1=C(C(=O)Nc2ccc(C)cn2)C(c2cccs2)C2=C(CC(C)(C)CC2=O)N1 (stereo unspecified)	none
CCOC1=NN(c2ccc([N+](=O)[O-])cc2)C(=O)/C1=C\c1ccccc1C(F)(F)F	mHTT CaM bind 62.0
CC(C)(C)C1=CC(=NS(=O)(=O)c2ccc(F)cc2)C=C(C(C)(C)C)C1=O	none
C=CCOc1ccc(C(=O)Nc2ccccn2)cc1	none
COc1ccc(OC)c(CNS(=O)(=O)c2ccc3[nH]c4c(c3c2)CCCCC4)c1	mHTT CaM bind 85
CCc1nccn1Cc1noc(-c2ccccc2Cl)n1	none
O=C(Nc1cc(Sc2ccccn2)cc([N+](=O)[O-])c1)c1c(F)cccc1F	none
COc1cccc2c1NC(c1ccc(Cl)cc1)C1CC=CC21 (stereo unspecified)	mHTT CaM bind 59.0
CC1(C)C2CCC1(C)C(OCC(O)CN1CCN(c3ccccc3F)CC1)C2 (stereo unspecified)	none
Cc1ccc(N2C(=O)CSC2c2ccc(Br)cc2)cc1 (stereo unspecified)	none
Cc1[nH]c2ccccc2c1SCCNC(=O)c1cccc(Cl)c1	none
COc1ccc(-c2cc3ccccn3c2)c(OC)c1	mHTT CaM bind 75.0
CCN(CC)C(=O)c1cc2c(s1)CCC(C(=O)Nc1ccc(OC)cc1)C2 (stereo unspecified)	none
O=C(NCc1ccccc1Cl)C1CCCN(c2nc3ccccc3o2)C1 (stereo unspecified)	none
COc1ccc(/C=C2\SC(=O)N(CNc3ccc(OC)c(Cl)c3)C2=O)cc1	none
CC(=O)c1sc(=S)n(CCc2ccc(Cl)cc2)c1C	none (no result: mHTT CaM bind)
Cc1ccc(NC2C=CS(=O)(=O)C2)cc1 (stereo unspecified)	none (no result: mHTT CaM bind)
O=C1CCCN2N=C(SCc3ccccc3)SC2=N1	none
Nc1ccc(-c2ccc(S(=O)(=O)c3cccc(N)c3)cc2N)cc1	mHTT CaM bind 68.6
COc1ccc(NC(=O)N2CCc3cn(C)c4cccc(c34)C2)c(OC)c1	mHTT CaM bind 75.1
O=C(C=Cc1ccc(OC(F)(F)F)cc1)N1CCN(c2cccc(Cl)c2)CC1	none (no result: mHTT CaM bind)
O=C(Nc1ccccc1[N+](=O)[O-])c1cc(S(=O)(=O)NC2CCCCC2)c(Cl)cc1Cl	mHTT CaM bind 57.5
COc1ccccc1C1CC(c2ccc(C)cc2)Nc2nc(N)nn21 (stereo unspecified)	none
O=C1OC(c2ccc(Cl)cc2)=C/C1=C\c1ccc(Br)o1	none
COc1ccccc1NC(=O)c1ccccc1[N+](=O)[O-]	none
CCCCOc1ccc(CNC(=O)c2ccc3c(c2)NC(=O)C2CCCCN32)cc1 (stereo unspecified)	none
O=C(Oc1ccc2c(c1)OC(=Cc1ccco1)C2=O)c1ccccc1	none
CCN(CC)c1ccc(NC(=O)Cc2ccccc2)cc1	none
CCc1nc2c(c(=O)n1CC(=O)Nc1ccc(F)c(F)c1)CN(Cc1ccccc1)CC2	none
O=C(O)[C@H]1CC=C[C@H]2CCN(Cc3ccc(Cl)c(Cl)c3)C(=O)[C@@H]12	none
CC(C)S(=O)(=O)c1ccc(C(=O)Nc2ccc(Cl)c3ncsc23)cc1	none
CN(c1ccc(Cl)cc1)S(=O)(=O)c1ccc2[nH]cc(C(=O)N3CCCCCC3)c(=O)c2c1	none
CC(=O)N1c2c(cc(Br)cc2S(=O)(=O)NC2CCCC2)CC1C (stereo unspecified)	none
CCN(CC)S(=O)(=O)c1ccc(C(=O)Nc2nnc(-c3ccc(OC)cc3OC)o2)cc1	none
Cc1ccc(C2Cn3nnc(C(=O)NC4CCN(Cc5ccccc5)CC4)c3CO2)cc1 (stereo unspecified)	none
CN(c1cc2c(c3c1ccn3C)C1CCC2C1)C1CCCCC1 (stereo unspecified)	mHTT CaM bind 70
COc1ccc(O)c(C2=NC3(CCN(C(C)C)CC3)NC(c3ccccc3O)C2)c1 (stereo unspecified)	none
CCc1ccccc1NC(=O)C1CCc2sc(C(=O)N3CCOCC3)cc2C1 (stereo unspecified)	none
O=S(=O)(Nc1cccc2cccnc12)c1cc(Cl)c(Cl)cc1Cl	none (no result: mHTT CaM bind)
Cc1ccccc1NCN1C(=O)C2CC=CCC2C1=O (stereo unspecified)	none
COc1ccc(N2CCN(CC(O)COCC34CC5CC(CC(C5)C3)C4)CC2)cc1 (stereo unspecified)	mHTT CaM bind 70
Oc1c(C=NC2CCCCC2)[nH]c2ccc(Br)c(Cl)c12	mHTT CaM bind 76.0
O=C(CN1C(=O)C(c2ccccc2)=NC12CCCCCC2)Nc1ccc(F)cc1	none
CC1CCCCC1NC(=O)C1CCN(c2nc3ccccc3o2)CC1 (stereo unspecified)	none
COc1ccc(CNC(=O)c2cc3c(n2C)CCN(Cc2ccc(F)cc2)C3)cc1OC	mHTT CaM bind 76
C=CCNC(=O)CSc1nnnn1-c1ccccc1F	none
O=C(O)c1cc2c3c(c1)C1C=CCC1C(c1ccccc1F)N3CC1CC=CC21 (stereo unspecified)	mHTT CaM bind 70.0
C[C@H](c1ccccc1)N1C[C@H](COCc2ccccc2)Oc2cc(N3CC[C@H](O)C3)ccc2S1(=O)=O	mHTT CaM bind 72.0
O=C(CN1C(=O)C(c2ccccc2)=NC12CCCCC2)Nc1ccc(F)c(F)c1	mHTT CaM bind 100.0
CC(=O)Nc1cccc(N=Cc2cc(Cc3ccccc3)ccc2O)c1	mHTT CaM bind 95
Cc1nc(-c2cn(C)c3ncccc23)sc1C(=O)N1CCN(c2ccccc2)CC1	mHTT CaM bind 55.1
O=S(=O)(c1ccc(F)cc1)N1CCC2(CC1)NCCN=C2NC1CCCCC1	none
Cc1cc(NC(=O)CSc2nnc(Cc3c(C)[nH]c(=O)[nH]c3=O)o2)no1	none
O=C(O)c1ccc2c3c1C1C=CCC1CN3CC1CC=CC21 (stereo unspecified)	none
CC(C)(C)C1CC=C2C(C#N)=C(N)C(C#N)(C#N)C(c3ccc(Cl)cc3)C2C1 (stereo unspecified)	mHTT CaM bind 62.0
COc1ccc(S(=O)(=O)N=C2C=C(C(C)C)C(=O)C=C2C)cc1	none
C[N+]1(CC(O)COc2ccc(C34CC5CC(CC(C5)C3)C4)cc2)CCCC1 (stereo unspecified)	mHTT CaM bind 52.0
Cc1cccc(N2CCN(C(=O)C3CCCN(c4cnn(C)c(=O)c4)C3)CC2)c1C (stereo unspecified)	none
COc1ccc(-c2c3c(=O)n(C)c(=O)n(C)c3cn2C2CCCCC2)cc1	Pf apPOL block 67.0
CC(C)N(C(=O)CSc1nc2ccccc2[nH]1)c1ccccc1	none
COc1ccc2oc(=O)c(NC(=O)c3ccc(C)c(C)c3)cc2c1	none
Cc1cccc(N2CCN(CCNC(=O)c3csc4c3CCCC4)CC2)c1C	none
COc1ccc(Cl)cc1NC(=O)CSc1nnc(-c2c(C)nc3sccn23)n1C	none
O=C(c1ccccc1)N1CCC(CCNS(=O)(=O)c2cccc(Cl)c2)CC1	mHTT CaM bind 50
Cc1ccccc1C(=O)NCCn1cc(SCC(=O)NCc2ccco2)c2ccccc21	none
CCN(CC)CCCN1C(=O)C(O)=C(C(=O)c2ccc(C)o2)C1c1ccc(F)cc1 (stereo unspecified)	none
O=c1[nH]c2ccccc2n1CCCSc1nccc2ccccc12	mHTT CaM bind 100
O=C(Cc1cccc(F)c1)N1CCCC(c2ccnc(-c3cccc(F)c3)n2)C1 (stereo unspecified)	none
O=C(Cc1csc(NC(=O)c2cnccn2)n1)NCc1ccco1	none
O=C(COc1ccc(Cl)cc1)Nc1c2c(nn1-c1ccc([N+](=O)[O-])cc1)CSC2	none
CCN1CCN(C(=O)C2CCN(c3nc4ccc(-c5ccsc5)nc4s3)CC2)CC1	mHTT CaM bind 67
Cc1cccc(OCC(=O)Nc2ccc(-c3nc4ncccc4o3)cc2)c1C	mHTT CaM bind 75.0
N#CC1=C(N)SC(N)=C(C#N)C1c1ccc(-c2ccccc2)cc1	mHTT CaM bind 52
O=C1NC(=O)c2cc(N3Cc4ccccc4C3)ccc21	mHTT CaM bind 79
